In PubChem BioAssay (NCI) one finds growth data, which are given here for 40 compounds.

The panel holds about 83,000 compounds, 20% with a hit somewhere; the sample as a whole holds those more often.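 Cell lines were cultured in 96-well plates, exposed to a single compound concentration, and assessed for percent growth 48 hours later.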 Activity calls are given as the source filed them. How the source made its calls: active means growth percent below 10; inactive means the rest.

The experiment deals with HL-60(TB) leukemia. Briefly: NCI-60 one-dose screen, 48 h (100 = growth as untreated, 0 = no growth, -100 = all killed). Particulars: 10 µM unless noted.
`CC(C)(C)c1ccc(S(=O)(=O)N[C@H]2CC[C@H]3[C@@H]4CCc5cc(O)c([N+](=O)[O-])cc5[C@H]4CC[C@]23C)cc1`: the growth is 60.7% (inactive).
On to `COc1ccc(-n2ncc3c2ccc2cc(S(=O)(=O)c4ccccc4)c(=O)n(C)c23)cc1`, for which the growth is 110% (inactive).
In the case of `S=C(N/N=C/c1ccccn1)Nc1ccccn1` it was -13.7% (active).
In the case of `CCc1nnc(NC(=O)c2nnn(-c3ccccc3)c2-c2ccco2)s1`, the growth was 79.9% (inactive).
As to `C=C1CCC2C3(C)COC(c4ccc(NC(C)=O)cc4)OC3CCC2(C)C1C/C=C1/C(=O)OCC1O` (stereo not given), the growth was 32.8% (inactive).
In the case of `COc1cc(-c2nn(-c3ccc(NC(=O)NCCNS(=O)(=O)c4ccc(F)cc4)cc3)cc2-c2ccncc2)ccc1Cl`, the growth was -9.47% (active).
In the case of `CC(C)C1=NOC(=O)C1=Cc1cn(-c2ccccc2)nc1-c1ccc(Cl)cc1` it was -44.5% (active); in that of `COc1ccc(CNc2nc3ccccc3c3c(=O)c4ccccc4sc23)cc1OC`, 98.9% (inactive); in that of `CC(C)c1ccc(NC(=O)Cc2ccc(Nc3ncnc4cc(-c5cnn(CCN(C)C)c5)ccc34)cc2)cc1`, -66.4% [30 µM] (active).
With `O=c1[nH]c(N2CCC(Cc3ccccc3)CC2)nc2sc3c(c12)CCCC3` the figure was 95.7% (inactive); with `O=C(Nc1ccc(-n2cc(-c3ccncc3)c(-c3ccc(Cl)c(O)c3)n2)cc1)c1ccc(Cl)c(Cl)c1`, -27% (active).
For the compound `CC(=O)Nc1ccc(OC(=O)c2ccccc2O)cc1`, the growth was 102% (inactive).
Regarding `COc1cc(OC)c2c(c1Cl)O[C@]1(C2=O)C(OCc2ccccc2)=CC(=O)C[C@H]1C`, the growth was -12% (active).
As for `CCNCCCn1c2c(c3ccc([N+](=O)[O-])cc3c1=O)C(=O)c1cc(OC)cnc1-2`, the growth is -36% (active).
As to `COc1cc(-c2cc(/C=C/C(=O)c3ccc(F)c(F)c3)[nH]n2)cc(OC)c1OC`, the growth is 82.6% (inactive).
With `C=C1C(=O)O[C@H]2[C@H]1CC/C(COC(=O)NCCc1c[nH]c3ccc(Cl)cc13)=C\CC[C@@]1(C)O[C@@H]21`, the growth is -26.2% (active).
Consider `Nc1n[nH]c2ccc([C@@H]3Nc4ccc5cn[nH]c5c4[C@H]4C5CCC(C5)[C@@H]34)cc12` (stereo not given in full), for which the growth was -29.2% (active).
In the case of `CC(=O)c1c(/C=C/c2ccc(C)cc2)c2ccccc2[nH]c1=O` it was 99.3% (inactive); in that of `N#C/C(=C\c1c(-c2ccccc2)[nH]c2ccccc12)C(N)=O`, 39.6% (inactive); in that of `COc1ccc2[nH]c(-c3ccccc3)cc2c1`, 60.7% (inactive).
In the case of `CC(=O)N/C(=C1/OC(C(O)C(O)C(O)CO)CN1C)[P+](c1ccccc1)(c1ccccc1)c1ccccc1` (stereo not given), the growth was 97.9% (inactive).
In the case of `CCCOC(=O)c1ccc2c(c1)[N+](=O)C(C(=O)c1ccccc1)=C(C(F)(F)F)[N+]2=O` it was -71.6% (active).
In the case of `Nc1cccc2cccc(O)c12` it was 82.9% (inactive); in that of `CCCCOC(=O)c1cc(O)c(O)c(O)c1`, 24.7% (inactive); in that of `O=S(=O)(Nc1cc(F)cc(Cl)c1)c1ccc(-c2cnc(C3CC3)o2)cc1`, 7.71% (active).
For `Cc1cc(C)c2c(N)c3cccc(C)c3nc2n1`, the growth is -19.1% (active).
On to `CNC(=O)c1nn(C)c2c1C(C)(C)Cc1cnc(Nc3ccc(N4CCN(C)CC4)cc3)nc1-2`, for which the growth is -27% (active).
Take `c1ccc(C2CCCCC2)c(OCCCCCN2CCNCC2)c1`: the growth was 28.2% (inactive).
With `COc1cc2nc(-c3ccc(-c4nn[nH]n4)cc3)[nH]c(=O)c2cc1OC` the figure was 93.8% (inactive); with `NC(=O)NS(=O)(=O)c1ccc(N2N=C(C(F)(F)F)CC2c2cc(C(F)(F)F)cc(C(F)(F)F)c2)cc1` (stereo not given), 38.7% (inactive).
`CC(O)c1ncc(/C=C2\SC(=S)N(Cc3ccccc3)C2=O)s1` (stereo not given): the growth is 85.2% (inactive).
Regarding `N#Cc1cccc(-c2ccc3c(c2)NC(=O)/C3=C\c2ccc[nH]2)c1`, the growth is 64.8% (inactive).
Consider `O=c1[nH]c(=O)n(C2C[C@H](O)[C@@H](CO)O2)cc1C(F)(F)F` (stereo not given in full), for which the growth was 85.8% (inactive).
For `COc1ccc(/C=C/C(=O)c2ccc([N+](=O)[O-])cc2)cc1`, the growth is 82% (inactive).
Regarding `C/C(=C(/c1ccc(Cl)cc1)c1ccc(OCCN2CCCCCC2)cc1)c1ccccc1`, the growth is 63.6% (inactive).
In the case of `Cc1ccc(Cl)cc1N1C(=O)CC(Sc2ccccc2N)C1=O` (stereo not given) it was 110% (inactive); in that of `Cc1nc2cccc(NCCCCC(=O)NO)c2c(=O)n1-c1ccccc1`, 42.8% (inactive).
With `COc1ccc(C(=O)OC2C(OC3C(O)COC(O[C@H]4C[C@H]5[C@@H]6CC=C7C[C@@H](O)CC[C@]7(C)[C@H]6CC[C@]5(C)[C@H]4[C@H](C)C(=O)CCC(C)C)C3OC(=O)C(C)C)OCC(O)C2O)cc1` (stereo not given in full) the figure was -17% (active).
With `Cc1cccc2c1O/C(=C\c1ncc([N+](=O)[O-])n1C)C2=O` the figure was -9.87% (active); with `COC(=O)Cn1c2c(c3c(OC)cccc31)C(=O)c1ccccc1-2`, 75.6% (inactive).
